# Measured values published in PubChem BioAssay AID623995 (National Center for Advancing Translational Sciences (NCATS), 2012).
# The other results are listed elsewhere or left out. Records with an inconclusive call do not appear. Active and inactive are the calls of the source. Calls follow the shape of the dose curve; as a rule, active = well fitted inhibition curve with a large enough effect; inconclusive = small, poorly fitted or top-dose-only effect; inactive = no such curve, though single readings can be large or run the other way.
# Target: Isocitrate dehydrogenase [NADP] cytoplasmic (Homo sapiens) (UniProt O75874)
# Assay: qHTS for Inhibitors of mutant isocitrate dehydrogenase 1 (IDH1): Cherrypicks in WT IDH1; also: nearly all actives have a fitted effect of over 55% in size
# Conditions: WT IDH1 enzyme, NADPH diaphorase/resazurin fluorescence; series mostly up to 115 µM; activity change, negative = inhibition: at the top concentration
# Description: Unbiased genomic sequencing for 22 glioma genomes found recurrent mutation of isocitrate dehydrogenase 1 (IDH1) on chromosome 2q33-a gene encoding the cytosolic isoform of IIDH1associated with the tricarboxylic acid cycle (TCA) that catalyzes the oxidative decarboxylation of isocitrate, yielding alpha-ketoglutarate and CO2 via NADP+ to NADPH conversion. Subsequent studies confirmed the recurrent IDH mutations in up to 70% of secondary gliomas and in 10% of AML cases. […] This in effect defines IDH1 as an oncogene, and provides an extraordinary opportunity to discover chemical probes against mutant IDH1 that may translate into much needed new therapies for glioma and AML patients. QHTS-compatible fluorescent, enzymatic assay was developed to identify inhibitors of the IDH1 mutant (AID 602179). To identify selectivity of the identified inhibitors, a secondary enzymatic assay against the WT IDH1 was also developed. Inhibition of the WT IDH1 leads to a decrease in the amount of NADPH relative to a DMSO control and a concomitant decrease in the fluorescence of the diaphorase/resazurin enzyme product resorufin at 590 nm. Compounds were screened as a concentration-titration series that ranged from 115 uM to 0.20 uM. NIH Molecular Libraries Probe Production Network [MLPCN] NIH Chemical Genomics Center [NCGC] MLSCN Grant: R03 DA032129 PI Name: Dr. Lenny Dang
# Enzyme buffer was dispensed into black, solid 1536-well plates at 3 microL/well in 20 mM Tris buffer, pH 7.5, containing final concentrations of 10 mM MgCl2, 20 mM NaCl, 0.05% BSA, 2 mM b-ME and 0.65 nM WT IDH1. Then, 23 nL of compounds or DMSO were delivered to each well using a pin tool. The substrate and detection buffer (1 uL; 20 mM Tris buffer, pH 7.5, containing final concentrations of 10 mM MgCl2, 20 mM NaCl, 0.05% BSA, 0.06 mM NADP+, 0.53 uM diaphorase, 0.012 mM resazurin and 0.08 mM isocitrate) was added to start the enzymatic reaction. The fluorescence intensity was monitored in kinetic mode on a ViewLux plate reader at 598 nm for 10 minutes (Ex 525, EM 598, bodipy mirror, 0.5 sec exposure). The % Activity was determined from the corrected fluorescence values. As no specific WT IDH1 inhibitors have been identified in the literature, 1x (0.65 nM) and 0x WT IDH1 enzyme controls (untreated) were included to normalize % Activity of identified inhibitors; 0x enzyme values corresponded to 100% Activity (full inhibition), while 1x WT IDH1 enzyme values were used to normalize 0% Activity (no inhibition). Concentration-response curves were fitted to the signals arising from the resulting fluorescence. The concentration-response curves were then classified based on curve quality (r2), response magnitude and degree of measured activity, and compounds were subsequently categorized based on their curve class. […] Keywords: Isocitrate dehydrogenase, IDH1, IDH1 R132H, 2-HG, 2-hydroxyglutarate, AML, glioma, MLSMR, MLPCN, NIH Roadmap, qHTS, NCGC
# Potency is read from the fitted curve at half-maximal effect.
# Chain of Isocitrate dehydrogenase [NADP] cytoplasmic (Homo sapiens) (O75874 whole entry, looked up): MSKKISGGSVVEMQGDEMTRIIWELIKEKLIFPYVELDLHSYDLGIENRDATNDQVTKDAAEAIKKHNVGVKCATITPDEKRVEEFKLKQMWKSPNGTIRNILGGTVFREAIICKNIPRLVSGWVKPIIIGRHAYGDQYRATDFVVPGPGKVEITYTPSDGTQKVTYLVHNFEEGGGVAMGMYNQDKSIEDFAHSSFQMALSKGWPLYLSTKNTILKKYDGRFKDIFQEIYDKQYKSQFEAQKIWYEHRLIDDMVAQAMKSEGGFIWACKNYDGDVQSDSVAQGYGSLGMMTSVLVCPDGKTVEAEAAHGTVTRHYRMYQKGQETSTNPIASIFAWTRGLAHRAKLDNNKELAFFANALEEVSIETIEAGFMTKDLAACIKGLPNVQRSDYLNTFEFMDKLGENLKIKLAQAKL
SMILES,"activity change, negative = inhibition",Potency
CCC(C)(C)NC(=O)C(c1cccn1C)N(Cc1ccc(C)cc1)C(=O)Cn1nnc2ccccc21 (centres undefined),4.89% (inactive),
CCCc1[nH]nc2c1C(c1ccc(OC)c(Cn3nc(C)c(Br)c3C)c1)C(C#N)=C(N)O2 (centres undefined),15.8% (inactive),
COC(=O)c1cccc(N(C(=O)c2ccco2)C(C(=O)NC2CCCC2)c2ccco2)c1 (centres undefined),4.88% (inactive),
COc1cc(/C=C2/SC(=S)N(Cc3ccccc3)C2=O)cc(OC)c1O,-23.7% (inactive),
O=C1c2cccc3cccc(c23)C(=O)N1CCCCCc1n[nH]c(=S)o1,25.5% (inactive),
N#CC1=C(N)C(C#N)(C#N)[C@H](c2ccsc2)[C@H]2COCC=C12,130% (inactive),
Cc1cccc(N(C(=O)Cc2cccs2)C(C(=O)NC2CCCC2)c2ccsc2)c1 (centres undefined),-5.18% (inactive),
CC(C)N(C(=O)CSc1nc(COc2ccccc2)nc2ccccc12)C(C)C,-3.75% (inactive),
C(=N/Nc1cc(N2CCOCC2)nc(N2CCOCC2)n1)/c1ccccc1,-2.88% (inactive),
CCCOc1ccc(C2c3c(-c4ccccc4O)n[nH]c3C(=O)N2Cc2cccnc2)cc1 (centres undefined),2.01% (inactive),
Cc1ccc(Nc2nc(CSc3nnc(-c4ccncc4)n3-c3ccccc3C)cs2)cc1,-9.79% (inactive),
COc1cc(/C=C2/C(=O)ON=C2C)ccc1OCc1ccccc1F,4.5% (inactive),
CC(C)(C)c1ccc(S(=O)(=O)Nc2ccc(O)c(Sc3nc4ccccc4s3)c2)cc1,11.2% (inactive),
COc1cc2c(-c3ccc4c(c3)OCO4)c(-c3ccsc3)oc(=O)c2cc1OC,2.94% (inactive),
CCSc1nc2sc3c(c2c(=O)n1-c1ccc(C)cc1)CCN(C)C3,-9.91% (inactive),
Cc1nc(C)c(C(=O)N(c2ccc(C)c(C)c2)C(C(=O)NCc2ccco2)c2ccccc2)s1 (centres undefined),-5.09% (inactive),
COc1ccc(/C=N/Nc2cc(N3CCOCC3)nc(C)n2)c(OC)c1,3.66% (inactive),
COc1ccc(C(CCN(Cc2ccc(OC)c(OC)c2)C(=O)CCl)c2ccccc2)cc1 (centres undefined),-5.8% (inactive),
COc1ccc(/C=C2/SC(=O)N(CCCCCC(=O)Nc3ccccc3C(=O)O)C2=S)cc1,,79.4 µM (active)
CCCCC(=O)NC(c1ccc(OC)c(OC)c1)c1ccc2cccnc2c1O (centres undefined),-5.29% (inactive),
CCOC(=O)c1oc2c(CN3CCN(CCO)CC3)c(O)c(CC)cc2c(=O)c1-c1nc2ccccc2s1,0.488% (inactive),
COc1ccc(C(C(=O)NC2CCCCC2)N(C(=O)c2snc(C(N)=O)c2N)c2ccccc2OC)cc1 (centres undefined),-5.01% (inactive),
CCOC(=O)c1ccc(N2C(=O)c3n[nH]c(-c4ccco4)c3C2c2ccc(O)cc2)cc1 (centres undefined),-10.9% (inactive),
CC(C)Nc1nc(N(c2ccccc2)c2ccccc2)nc(-n2ccnc2)n1,-7.64% (inactive),
CCCNc1ncnc2c1c(-c1ccccc1)cn2-c1ccc(OCC)cc1,-9.03% (inactive),
Cc1ccc2nc(N3C(=O)C(O)=C(C(=O)c4ccco4)C3c3cccc(O)c3)sc2c1 (centres undefined),-9.63% (inactive),
CCCc1nc2c(c(=O)c3ccccc3n2C)c(=O)n1C1CCCCCC1,1.92% (inactive),
Cn1c(COc2ccc(Cl)cc2)nc2ccccc2c1=O,-2.18% (inactive),
Cc1nc(-c2ccc(Cl)cc2)sc1C(=O)CBr,7.04% (inactive),
